Compound activity: PubChem, several laboratories
Hits are enriched below; roughly 1.6% of the tested compounds scored in any of these assays.
MEX-5 binding: MEX-5 zinc finger RNA-binding disruptors – biochemical, C. elegans, fluorescence polarization, MLPCN library, primary screen; activity score (negative = inhibition of binding), % at 10 µM; AID 1832, 2009; Zinc finger protein mex-5 (Caenorhabditis elegans), Q9XUB2; MEX-5/FITC-TCR2 RNA binding; hits give low values; 300,000 compounds, 0.38% hits;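 active = inhibition past about -25% in most replicates, and total fluorescence under double the plate's negative control median, limit read from the data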;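 note: 0% = DMSO and -100% = 5 µM competing unlabeled TCR2 RNA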
Target sequence (Q9XUB2 whole entry, looked up): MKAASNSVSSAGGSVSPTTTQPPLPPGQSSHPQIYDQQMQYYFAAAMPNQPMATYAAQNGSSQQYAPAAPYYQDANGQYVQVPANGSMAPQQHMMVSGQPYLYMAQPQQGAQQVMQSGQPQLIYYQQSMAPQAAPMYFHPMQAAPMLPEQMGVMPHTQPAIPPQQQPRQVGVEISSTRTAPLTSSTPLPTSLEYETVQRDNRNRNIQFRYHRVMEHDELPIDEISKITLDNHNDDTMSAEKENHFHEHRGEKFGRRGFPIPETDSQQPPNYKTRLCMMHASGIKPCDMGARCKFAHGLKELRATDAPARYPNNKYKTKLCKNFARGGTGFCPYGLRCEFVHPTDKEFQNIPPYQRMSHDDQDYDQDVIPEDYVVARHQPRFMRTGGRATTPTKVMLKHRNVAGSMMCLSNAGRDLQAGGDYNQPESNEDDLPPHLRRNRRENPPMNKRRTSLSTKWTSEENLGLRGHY
PREPL inhibitor: PREPL enzyme inhibitors, primary screen, biochemical, fluorescence polarization; Prolyl endopeptidase-like (Homo sapiens), Q4J6C6; recombinant PREPL, fluorescence polarization activity-based probe; inhibition, % at 5.96 µM; 320,000 compounds, 0.68% hits; in the data active = inhibition above about 43%;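 note: 0% = enzyme with DMSO and 100% = wells lacking enzyme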
LYPLA2 inh: LYPLA2 inhibitors, primary screen, counter-screen for PME1 inhibitor project, biochemical, fluorescence polarization, FP-Rh probe ABPP. inhibition, % at 5.9 µM. recombinant LYPLA2. 320,000 compounds, 0.38% hits;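 active = inhibition above the screen-wide mean plus 3 SD, limit set per campaign, cut at about 26% in these data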;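 note: 0% = LYPLA2 with DMSO and 100% = wells lacking LYPLA2 enzyme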
LYPLA1 counter: LYPLA1 inhibitors, primary screen, counter-screen for PME1 inhibitor project, biochemical, fluorescence polarization, FP-Rh probe ABPP. AID 2174, 2009. inhibition, % at 5.9 µM. Acyl-protein thioesterase 1 (Homo sapiens), O75608. recombinant LYPLA1. 320,000 compounds, 0.16% hits;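 active = inhibition above the mean of all tested compounds plus 3 SD, set per campaign, cut at about 14% in these data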;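 note: inhibitors block serine hydrolase probe labeling of LYPLA1 so polarization falls; 0% = enzyme with DMSO and 100% = wells lacking LYPLA1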
Fam108B counter: mouse Fam108B serine hydrolase inhibitors, primary screen, counter-screen for RBBP9 inhibitor project, biochemical, fluorescence polarization; recombinant Fam108B, FP-Rh probe fluorescence polarization; inhibition, % at 9.51 µM; 300,000 compounds, 0.33% hits; AID 1947, 2009;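 active = inhibition above the screen mean inhibition plus 3 SD, computed separately per campaign, cut at about 18% in these data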;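 note: inhibitors lower polarization as less probe binds the enzyme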
PME-1 inh: PME-1 inhibitors via competitive probe labeling, primary screen, biochemical, fluorescence polarization, FP-Rh probe, HTS. Protein phosphatase methylesterase 1 (Homo sapiens), Q9Y570. recombinant PME-1. inhibition, % at 5.9 µM. 320,000 compounds, 0.53% hits. AID 2130, 2009;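 active = inhibition above the campaign mean of all compounds plus 3 SD, cut at about 26% in these data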;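 note: competitive labeling of PME-1 active site by serine hydrolase directed probe; 0% = PME-1 with DMSO and 100% = wells lacking PME-1 enzyme; inhibitors block probe labeling so polarization falls and inhibition rises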
LYPLA2 confirm: LYPLA2 inhibitors, retest, confirmation, counter-screen for PME1 inhibitor project, biochemical, fluorescence polarization, FP-Rh probe ABPP. AID 2232, 2010. 1,100 compounds, 72% hits. shares compounds with LYPLA2 inh. recombinant LYPLA2. inhibition, % at 5.9 µM;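 active = mean inhibition across replicates above the hit cutoff set in the primary screen, cut at about 26% in these data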;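 note: blocked labeling of the enzyme by serine hydrolase FP-Rh probe lowers polarization; 0% = enzyme with DMSO and 100% = wells lacking LYPLA2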
LYPLA2 ABPP: LYPLA2 inhibitors in proteome, late-stage follow-up, gel-based competitive ABPP, fluorescence, assay provider; rhLYPLA2 in mouse brain proteome, gel ABPP FP-Rh; AID 652029, 2013; shares compounds with LYPLA2 inh; 150 compounds, 30% hits; inhibition, % at 20 µM;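 active = inhibition of LYPLA2 enzyme probe labeling above about 50%, limit read from the data; inactive = inhibition below that limit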;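 note: loss of FP-Rh probe labeling of the LYPLA2 gel band measured as band density; 0% = DMSO only control band and 100% = blank gel background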
* = called active by the depositor; x = not tested or not shown.

SMILES	MEX-5 binding	PREPL inhibitor	LYPLA2 inh	LYPLA1 counter	Fam108B counter	PME-1 inh	LYPLA2 confirm	others
O=C(CCc1ccccc1)NC(=S)Nc1cc(C(F)(F)F)ccc1N1CCOCC1	2	9	31*	2	-9	-12	13
O=C(c1ccc(N2CCCC2=O)cc1)N1CCN(c2ccc(Cl)cc2)CC1	4	8	53*	0	-3	2	55*	LYPLA2 ABPP=40
COc1cccc(NC(=O)CN2C(=O)COc3ccc(C)cc32)c1	0	-9	31*	3	-1	-1	29*
COc1ccc(/C=N/Nc2ccc(C(=O)O)cc2)cc1Br	0	-4	1	2	7	2	x
O=c1cc(N2CCCCC2)c(-c2ccccc2)nn1Cc1ccc(Cl)cc1	1	5	2	-2	0	8	x
O=C(N/C(=C\c1ccc(Cl)cc1)C(=O)N1CCOCC1)c1ccco1	-1	6	-2	1	-1	-3	x
COc1cccc(C=Nc2ccccc2C(=O)Nc2ccccc2)c1O	2	7	6	-1	3	0	x
O=[N+]([O-])c1ccccc1/C=C\C=N\N1CCN(c2ccccc2)CC1	1	18	40*	10	1	-4	36*
O=C(CN(C(=O)CCC(=O)Nc1ccccn1)c1cccc(F)c1)NCc1ccco1	0	0	-2	1	6	1	x
O=C(CN1C(=O)CSc2ncccc21)Nc1cccc(Cl)c1	-1	-8	62*	-3	-5	-4	67*	LYPLA2 ABPP=46
CC(C)C(NC(=O)c1ccccc1NC(=O)c1ccccc1)C(=O)NCCCn1ccnc1 (stereo not drawn)	2	1	29*	4	0	3	-1
COc1cc(CCCN2CCNC[C@H]2Cc2ccc(O)cc2)cc(OC)c1OC	-2	7	1	0	3	-2	x
CCS(=O)(=O)Nc1ccc(C(=O)OC)cc1	-2	11	3	1	6	1	x
CC(=O)Nc1ccc(NC(=O)[C@H](C)NC(=O)c2ccco2)cc1	3	8	-3	-6	0	2	x
COc1ccc(OCC(=O)Nc2ccc(NC(=O)c3ccccc3Cl)c(OC)c2)cc1	-1	18	36*	-1	5	-8	34*
COC(=O)c1cc(=O)cc(C(=O)OC)o1	1	-6	-6	-1	-2	-7	x
CCCCCn1c(SCC(=O)OCC)nc2cc(C(=O)NCc3ccco3)ccc2c1=O	-4	0	34*	-8	1	0	-4
CCOC(=O)C1CCN(C(=O)CNC(=O)Cn2c(C)cc3ccccc3c2=O)CC1	0	0	29*	2	2	2	19
COc1ccc(C(=O)Nc2ccc(N3CCN(C(=O)c4cccs4)CC3)cc2)cc1Br	2	31	29*	4	1	3	27*
